Screens deposited in PubChem BioAssay by National Center for Advancing Translational Sciences (NCATS).
TDP1 block: blocks human tyrosyl-DNA phosphodiesterase 1; Q9NUW8; recombinant TDP1, AlphaScreen DNA substrate cleavage; Potency, µM (titrated, usually from 130 µM), for inactives: at the top dose activity change, negative = inhibition, hits mostly inhibitors; actives 0.28% (n = 350,000); further: potency means the concentration at half of the fitted maximal effect; on the % scale 0 is the no-effect control and ±100 the full control effect; nearly all actives have a fitted effect of over 40% in size
Target sequence (Q9NUW8 whole entry, looked up): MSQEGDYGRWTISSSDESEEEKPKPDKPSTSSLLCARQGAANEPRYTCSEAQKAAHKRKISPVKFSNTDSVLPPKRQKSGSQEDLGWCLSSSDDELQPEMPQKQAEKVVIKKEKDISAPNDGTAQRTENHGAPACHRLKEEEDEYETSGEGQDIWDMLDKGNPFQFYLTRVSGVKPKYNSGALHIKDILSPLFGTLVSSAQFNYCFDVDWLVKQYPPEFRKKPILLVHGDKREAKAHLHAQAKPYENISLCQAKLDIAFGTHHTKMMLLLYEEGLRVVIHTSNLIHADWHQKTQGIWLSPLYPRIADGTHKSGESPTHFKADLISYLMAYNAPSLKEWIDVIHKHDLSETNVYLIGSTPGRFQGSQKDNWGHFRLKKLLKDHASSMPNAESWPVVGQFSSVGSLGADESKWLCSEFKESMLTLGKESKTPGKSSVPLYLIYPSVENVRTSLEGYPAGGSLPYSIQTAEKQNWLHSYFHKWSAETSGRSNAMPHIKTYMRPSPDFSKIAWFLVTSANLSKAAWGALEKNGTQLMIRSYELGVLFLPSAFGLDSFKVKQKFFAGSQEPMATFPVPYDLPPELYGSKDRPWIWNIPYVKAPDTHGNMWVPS
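Tdp1 1 nM final; 15 min RT w/ cpd; substrate 15 nM, 5 min; beads 10 ug/ml, 10 min; AlphaScreen read. Neg ctrl: no enzyme.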
TGFb SMAD3 inh: inhibitors of TGF-b signaling. Potency, µM (top dose mostly 46.1 µM), without a hit: at the highest dose activity, negative = inhibition, hits mostly inhibitors. HepG2 CAGA-GFP TGF-b/SMAD3 reporter, GFP fluorescence, 18 h; TGF-beta stimulated, 500 pg/mL final. actives 1.2% (n = 410,000); further: potency means the concentration at half of the fitted maximal effect; on the % scale 0 is the no-effect control and ±100 the full control effect; nearly all actives have a fitted effect of over 65% in size
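Inhibition of TGF-beta-driven CAGA-GFP reporter expression in HEPG2 cells is measured by cellular GFP fluorescence after 18 h stimulation with 500 pg/mL recombinant TGF-beta in 1% FBS medium at 37 degrees C.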
HepG2 tox: kills HepG2 cells in TGF-b inhibitor counter-screen | HepG2 CAGA-GFP viability, ATP luminescence, 18 h | Potency, µM (highest dose often 46.1 µM), for inactives: at the top dose activity change, negative = cytotoxicity, actives largely listed as cytotoxic | actives 0.76% (n = 410,000); further: potency means the concentration at half of the fitted maximal effect
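HepG2 CAGA-GFP cells (1000/well, DMEM with 1% FBS) received compound, then TGF-beta at 500 pg/mL final, and were incubated 18 hours at 37 degrees C. Viability was read by CellTiter-Glo luminescence. Media-only wells were set as complete cell-killing and DMSO as no toxicity.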
DT40 TDP1 no CPT: qHTS for Inhibitors of human tyrosyl-DNA phosphodiesterase 1 (TDP1): qHTS in cells in absence of CPT | DT40 Tdp1-/- hTDP1 cells, no CPT, ATP luminescence, 48 h | Potency, µM (titrated, usually from 46.2 µM), for inactives: at the highest dose activity change, negative = growth inhibition, usual class: inhibitors | actives 15% (n = 420,000); further: potency means the concentration at half of the fitted maximal effect; on the % scale 0 is the no-effect control and ±100 the full control effect; nearly all actives have a fitted effect of over 55% in size
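Chicken DT40 Tdp1-/- cells stably complemented with human TDP1 were seeded at 400 cells/well with DMSO in place of 20 nM camptothecin. After compound pinning, cells grew at least 48 hr at 37 °C; viability read by CellTiter-Glo luminescence.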
TDP1 cell CPT: growth inhibition of DT40 Tdp1-/-;hTDP1 cells with camptothecin (screen for TDP1 inhibitors) | chicken DT40 Tdp1-/-;hTDP1 cells + 20 nM CPT, ATP luminescence, 48 h | Potency, µM (titrated, usually from 46.2 µM), for inactives: at the highest dose activity change, negative = growth inhibition, usual class: inhibitors | actives 12% (n = 420,000) | AID 686979; further: potency means the concentration at half of the fitted maximal effect; on the % scale 0 is the no-effect control and ±100 the full control effect; nearly all actives have a fitted effect of over 55% in size
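Chicken DT40 Tdp1-/- cells complemented with human TDP1, 400 cells/well, exposed to compounds plus 20 nM camptothecin for at least 48 h at 37 C; viability read as ATP content by CellTiter-Glo luminescence.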
IL1B secr inh: inhibitors of inflammasome signaling (IL-1 beta secretion); activity change, % at 57.5 µM; actives 4.7% (n = 360,000); THP-1 LPS/ATP IL-1B secretion, AlphaLISA, 16 h; hits give low values; AID 743279; in the data active means activity change below about -50%; inconclusive means mostly about -30% to -49%; further: on the % scale 0 is the no-effect control and ±100 the full control effect
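Secreted IL-1B measured by AlphaLISA bead assay after 16 h compound exposure of THP-1 cells; compounds (final up to 57.5 uM) added 1 h before LPS (250 ng/mL) and ATP (1.25 mM) stimulation; lower signal means less secretion.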
The depositor's hits bear a star; ? = inconclusive; . = no result given; [ ] = remark or other dose. Only some compounds are listed: those with a hit (about 19% of all), similar ones and a draw of the others. Unless noted, the call rests on the fitted dose curve; in most records, active means well fitted curve in the direction sought with a large enough effect; inconclusive means small, poorly fitted or top-dose-only effect, or another doubt; inactive means no such curve, though single readings can be large; an effect the other way counts as inactive or inconclusive.

SMILES | TDP1 block | TGFb SMAD3 inh | HepG2 tox | DT40 TDP1 no CPT | TDP1 cell CPT | IL1B secr inh
CCOC(=O)c1c(C)oc2cc(Br)c(OC)cc12 | 6% | 15% | -1% | 0% | -2% | 17
CCC1C(=O)CC(c2ccc([N+](=O)[O-])cc2)NC1c1ccc([N+](=O)[O-])cc1 (stereo not drawn) | 0% | ? | -4% | ? | ? | -100*
Cc1ccc(S(=O)(=O)NCc2ccccc2)cc1C(=O)N1CCN(S(=O)(=O)c2ccccc2F)CC1 | . | -18% | -23% | ? | 12µM* | 4
COc1cc2nc(SCC(=O)Nc3ccc(F)cc3)n3nc(CCn4c(C)nc5ccccc54)nc3c2cc1OC | 0% | -19% | -20% | 5.2µM* | 2.1µM* | .
Cc1ccccc1C(=O)N(C)[C@H]1C[C@H]2c3[nH]c4ccccc4c3CCN2C[C@H]1[C@H](C)O | . | ? | 1% | ? | ? | 0
O=C(NCCO)c1ccc2c3n(nc2c1)-c1ccc(Cl)cc1CO3 | 5% | 0% | 0% | ? | ? | -21
Cc1ccccc1-c1nnn(Cc2cccc(S(=O)(=O)N3CCOCC3)c2)n1 | 0% | -21% | -24% | ? | ? | 4
O=C(c1ccccc1)c1cn(Cc2ccc(F)cc2)c2ccccc2c1=O | 7% | 19% | -14% | ? | ? | .
CCCn1c(CN2CCN(C(=O)OCC)CC2)nc2c1c(=O)n(C)c(=O)n2C | . | 4% | -3% | 5.2µM* | 8.2µM* | 40
COc1ccc(-c2nc(CN3CCN(c4ncnc5ccccc45)CC3)c(C)o2)c(OC)c1 | 9% | ? | -62% | 5.8µM* | 8.2µM* | ?
COc1ccc(CCNc2ccc(S(=O)(=O)N3CCCC3)cc2[N+](=O)[O-])cc1 | 5% | -9% | -37% | ? | 15µM* | -22
CCc1ccc2nc(SCC(=O)N3CC(=O)Nc4ccccc43)c(C#N)cc2c1 | 4% | 0% | -14% | 16µM* | ? | 56
COC(=O)c1ccc(C=O)cc1 | -8% | . | . | . | . | .
COc1ccc(OC2C(O)COC2/C=C/C#Cc2ccccc2)cc1 (stereo not drawn) | 3%[21 µM] | . | . | . | . | .
CCn1nc(C)c(/C=N/NC(=O)CSc2ccccn2)c1C | 3% | 0% | 4.5µM* | ? | -6% | 6
Cc1ccc(S(=O)(=O)N2CCCCC2)cc1NC(=O)C1CCN(C(=O)OC(C)(C)C)CC1 | . | -1% | 0% | 16µM* | ? | 22
Cc1ccc(C)c(NC(=O)CCCN2C(=O)COc3ccc(C)cc32)c1 | 0% | . | -37% | ? | ? | .
CC(/C=N/Nc1nncc(=O)[nH]1)=C\c1ccccc1 | -1% | 1% | -1% | 2% | 23% | -1
Cc1snc(S(=O)(=O)/C(C#N)=N/Nc2ccc(C(F)(F)F)cc2)c1C#N | 8% | 10µM* | -32% | -27% | -15% | 3
c1ccc(CCN=C2CCCc3c2[nH]c2ccccc32)cc1 | 6% | -11% | -17% | -4% | 14% | 6
O=C(CSc1nc2ccccc2c(=O)n1CCC(=O)NC1CCCCC1)Nc1ccccc1Cl | 5% | 2% | -7% | 2% | -5% | .
Cc1ccc(F)cc1C(=O)N1CCCCC1c1cc(C(=O)NCc2ccccc2)no1 (stereo not drawn) | . | -1% | -18% | ? | 13µM* | 2
CCOc1ccccc1-n1nnc(S(=O)(=O)c2ccc(C)cc2)c1N | -1% | -15% | -22% | 12µM* | ? | .
N/C(=N\OC(=O)c1csnn1)c1ccc(C(F)(F)F)cc1 | . | 18% | 7% | -23% | 1% | .
CCN(CC)C(=O)c1ccc2c(c1)N(Cc1c(F)cccc1Cl)C(=O)c1ccccc1S2 | 2% | 16µM* | -5% | ? | ? | .
SMILES | TDP1 block | TGFb SMAD3 inh | HepG2 tox | DT40 TDP1 no CPT | TDP1 cell CPT | IL1B secr inh
NC(=O)CSc1nnc(-c2cccc(S(=O)(=O)N3CCCCC3)c2)o1 | -2% | -21% | -4% | ? | 2% | -9
CCc1cccc(C)c1NC(=O)CSc1nnc(-c2cc3cc(Br)ccc3o2)n1CC | 5% | -15% | -18% | 18µM* | 23µM* | -25
CCOCC(=O)Nc1cccc(-c2nc3cccnc3s2)c1C | . | -13% | -33% | -29% | -7% | -3
O=c1c2ccccc2nc(/C=C/c2c[nH]c3ccccc23)n1-c1ccc([N+](=O)[O-])cc1 | 3% | -1% | 3% | ? | 10µM* | 11
CCC(C)NC(=O)Nc1ccc(C)cc1C (stereo not drawn) | 5% | -3% | -18% | -21% | -20% | -5
Cc1nn(C)c(C)c1NC(=O)CSc1nc(C2CC2)nc2c1cnn2-c1ccccc1 | 3% | -4% | -9% | ? | ? | 41
Cc1cc2nc(/C=C/c3cccnc3)[nH]c2cc1C | . | ? | 9% | 0.018µM* | 0.018µM* | 6
C=CCOc1ccc(CN(C)CC(=O)Nc2ccccc2[N+](=O)[O-])cc1 | 8% | 6% | 2% | 21µM* | ? | 8
Cc1ccc(C2CC(=O)Nc3cc4c(cc32)OCCO4)s1 (stereo not drawn) | 5% | -29% | 1% | ? | ? | 13
O=c1[nH]c(SCc2cccc(Cl)c2)nc2c1CCC2 | 9% | 9% | -2% | -19% | -29% | .
COc1ccc(-n2cc(CNC3CCC(O)CC3)c(-c3cccc(F)c3)n2)cc1 (stereo not drawn) | 3% | -11% | -9% | 21µM* | 21µM* | -28
Cc1noc(/C=C/N(C)C)c1S(=O)(=O)N1CCC(C(=O)Nc2ccc(Cl)cc2)CC1 | 5% | 9% | 52% | -25% | ? | -29
